According to PubChem BioAssay (Tox21):
Records with an inconclusive call do not appear. The source made the active and inactive calls. Unless noted, the call rests on the fitted dose curve; in most records, active means well fitted curve in the direction sought with a large enough effect in the repeat runs; inconclusive means weak or mixed curves; inactive means no such curve, though single readings can be large; an effect the other way counts as inactive or inconclusive.

How the values were obtained:
[1] = qHTS assay to identify small molecule agonists of the vitamin D receptor (VDR) signaling pathway - cell viability counter screen (AID 743224); further: nearly all actives have a fitted effect of over 50% in size; further: potency means the concentration at half of the fitted maximal effect
Procedure, shortened: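 Compounds were pin-transferred onto VDR-bla cells plated 4 h earlier; following 16 h incubation at 37C, cell viability was quantified by CellTiter-Glo luminescence after 30 min at room temperature.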

[2] = qHTS assay to identify small molecule antagonists of the vitamin D receptor (VDR) signaling pathway - cell viability counter screen (AID 743225); further: nearly all actives have a fitted effect of over 50% in size; further: potency means the concentration at half of the fitted maximal effect
Procedure, shortened: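 Cells (VDR-UAS-bla HEK 293T) are plated, rested 4 h at 37C, dosed with compound and 3 nM final 1-alpha,25-dihydroxy vitamin D3, and incubated 16 h. Viability is taken from CellTiter-Glo luminescence in the reporter wells.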

[3] = qHTS assay to identify small molecule agonists of the NFkB signaling pathway - cell viability counter screen (AID 1159515; calls by dose curve; further: nearly all actives have a fitted effect of over 55% in size; further: potency means the concentration at half of the fitted maximal effect)
Procedure, shortened: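 Parallel cytotoxicity counter screen in ME-180 cells carrying an NFkB-response-element beta-lactamase reporter, 2,000 cells/well. Compound exposure lasted 5 hr at 37 C, 5% CO2. Cell viability was quantified by CellTiter-Glo luminescence.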

[4] = qHTS assay to identify small molecule antagonists of the retinoid-related orphan receptor gamma (ROR-gamma) signaling pathway - cell viability counter screen (AID 1159520); further: nearly all actives have a fitted effect of over 50% in size; further: potency means the concentration at half of the fitted maximal effect
Procedure, shortened: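 Cytotoxicity was read from cellular ATP (CellTiter-Glo luminescence) after 16 hr at 37 C with 1 uM doxycycline induction. The inducer was added 2 hr after compound transfer to Tet-on ROR gamma CHO cells.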

[5] = molecular target: Nuclear receptor ROR-gamma (Homo sapiens) (UniProt P51449); experiment: qHTS assay to identify small molecule antagonists of the retinoid-related orphan receptor gamma (ROR-gamma) signaling pathway (AID 1159521; further: nearly all actives have a fitted effect of over 50% in size; further: potency means the concentration at half of the fitted maximal effect)
Procedure, shortened: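 RORγ antagonism is scored from reduced reporter luminescence in Tet-on CHO cells. Induction used 1 uM final doxycycline hyclate for 16 h at 37 C, following a 2 h compound exposure.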

[6] = qHTS assay to identify small molecule agonists of the AP-1 signaling pathway - cell viability counter screen (AID 1159525; calls by dose curve; further: nearly all actives have a fitted effect of over 55% in size; further: potency means the concentration at half of the fitted maximal effect)
Procedure, shortened: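 Intracellular ATP by Cell Titer Glo luminescence (30 min, RT) in the same ME-180 AP-1-bla wells after the 5 h compound exposure at 37 °C. Normalised to tetra n-octyl ammonium bromide and DMSO controls.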

[7] = qHTS assay to identify small molecule agonists of the AP-1 signaling pathway (AID 1159526; calls by dose curve; further: on the % scale 0 is the no-effect control and ±100 the full control effect)
[8] = qHTS assay to identify small molecule agonists of the RXR signaling pathway - cell viability counter screen (AID 1159529); further: nearly all actives have a fitted effect of over 50% in size; further: potency means the concentration at half of the fitted maximal effect
Procedure, shortened: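 Cell viability is measured by CellTiter-Glo luminescence, 30 min at room temperature, in wells already read for beta-lactamase. Engineered HEK 293T cells (RXR-alpha-UAS-bla) are dosed 16 hr at 37 C. Tetraoctyl ammonium bromide serves as positive control.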

[9] = qHTS assay to identify small molecule antagonists of the retinoid acid receptor (RAR) signaling pathway - cell viability counter screen (AID 1159551); further: nearly all actives have a fitted effect of over 35% in size; further: potency means the concentration at half of the fitted maximal effect
Procedure, shortened: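 ATP-based viability, C3RL4 cells, 6 h at 37 C with 1 uM final retinol co-added after compound; luminescence read 30 min post CellTiter-Glo, RT.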

[10] = qHTS assay to identify small molecule antagonists of the retinoic acid receptor (RAR) signaling pathway (AID 1159552; further: nearly all actives have a fitted effect of over 50% in size; further: potency means the concentration at half of the fitted maximal effect)
Procedure, shortened: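 Quantitative HTS in C3RL4 RARE-luciferase reporter cells. Compounds were added with 1 uM (final) retinol; luminescence was read after 6 hr.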

[11] = qHTS assay to identify small molecule agonists of the retinoic acid receptor (RAR) signaling pathway (AID 1159553); further: on the % scale 0 is the no-effect control and ±100 the full control effect
Procedure, shortened: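 Quantitative high-throughput format: the Tox21 10K library was tested on C3RL4 RARE-luciferase cells for 6 hr at 37 C and 5% CO2, with luminescence measured after a 30 min room-temperature reagent step.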

[12] = qHTS assay to identify small molecule agonists of the endoplasmic reticulum stress response signaling pathway - cell viability counter screen (AID 1159517; calls by dose curve)
Procedure, shortened: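 ESRE-bla HeLa cells (1,500/well) were plated overnight at 37 C and exposed to compounds for 5 hr. After the 2 hr beta-lactamase substrate read, CellTiter-Glo went into the same wells, and luminescence was read after 30 min at room temperature.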

[13] = molecular target: Retinoic acid receptor RXR-alpha (Homo sapiens) (UniProt P19793); experiment: qHTS assay to identify small molecule agonists of the RXR signaling pathway (AID 1159527; calls by dose curve; further: on the % scale 0 is the no-effect control and ±100 the full control effect; nearly all actives have a fitted effect of over 35% in size)
Procedure, shortened: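 qHTS of the Tox21 10K library in GeneBLAzer RXR-alpha HEK 293T cells carrying a beta-lactamase reporter […]; 16 hr treatment, 9-cis retinoic acid as agonist control, FRET read-out.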

[14] = qHTS assay to identify small molecule antagonists of the estrogen related receptor (ERR) signaling pathway (AID 1224819)
Procedure, shortened: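 ERR reporter cell line (NTP) plated at 2,000 cells/well, settled 6 h at 37C/5% CO2, then exposed to LOPAC compounds for 18 h at 37C. One-Glo luciferase luminescence read after 30 min at room temperature.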

[15] = qHTS assay to identify small molecule agonists of the estrogen related receptor (ERR) signaling pathway (AID 1224820); further: on the % scale 0 is the no-effect control and ±100 the full control effect
Procedure, shortened: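 An ERR cell line provided by NTP was seeded at 2,000 cells per well and allowed to settle for 6 h before compounds in DMSO were added. After 18 h at 37 C, luciferase activity was measured by One-Glo luminescence.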

[16] = qHTS assay to identify small molecule agonists of the estrogen related receptor signaling pathway with the pleiotropic PPARgamma coactivator (PGC) (AID 1224823); further: on the % scale 0 is the no-effect control and ±100 the full control effect
Procedure, shortened: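 Compounds dissolved in DMSO are added by pin tool to PGC/ERR cells that have settled for 6 h, and incubation continues 18 h at 37 C. Reporter output is measured as One-Glo luminescence.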

Sequence of Retinoic acid receptor RXR-alpha (Homo sapiens) (P19793 whole entry, looked up): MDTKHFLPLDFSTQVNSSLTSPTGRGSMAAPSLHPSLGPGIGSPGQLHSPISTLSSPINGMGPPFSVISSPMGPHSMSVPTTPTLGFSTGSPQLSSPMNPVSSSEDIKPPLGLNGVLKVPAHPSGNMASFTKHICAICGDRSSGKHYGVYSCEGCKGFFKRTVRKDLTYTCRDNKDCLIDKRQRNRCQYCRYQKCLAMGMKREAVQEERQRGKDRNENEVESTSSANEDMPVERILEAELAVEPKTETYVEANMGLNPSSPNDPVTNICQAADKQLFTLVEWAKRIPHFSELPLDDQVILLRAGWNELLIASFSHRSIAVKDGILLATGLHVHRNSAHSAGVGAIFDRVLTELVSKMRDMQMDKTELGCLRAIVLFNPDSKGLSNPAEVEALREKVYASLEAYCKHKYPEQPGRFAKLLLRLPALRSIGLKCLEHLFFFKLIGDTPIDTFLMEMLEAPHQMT

CSc1cnc(C)cn1
inactive: Potency [1] | Potency [2] | Potency [3] | Potency [4] | Potency [5] | Potency [6] | Potency [7] | Potency [8] | Potency [9] | Potency [10] | Potency [11]

Cc1[nH]cnc1C[C@H]1CCc2c(C)c3ccccc3n2C1=O
inactive: Potency [1] | Potency [2] | Potency [3] | Potency [12] | Potency [6] | Potency [11]
active: Potency [5] 23.7 µM | Potency [8] 19 µM

Oc1c(Cl)cc(Cl)c2cccnc12
active: Potency [3] 0.477 µM | Potency [5] 11.9 µM | Potency [8] 0.952 µM
inactive: Potency [12] | Potency [9]

CC1=C(C(=O)OC(C)C)C(c2cccc([N+](=O)[O-])c2)C(C(=O)OC2CN(C(c3ccccc3)c3ccccc3)C2)=C(N)N1 (stereo not given)
active: Potency [2] 16.9 µM | Potency [3] 10.7 µM | Potency [4] 26.6 µM | Potency [5] 21.1 µM | Potency [6] 15.1 µM | Potency [8] 13.4 µM | Potency [10] 23.7 µM

CCCCCCCCCCCCCCCCCC[N+](C)(C)Cc1ccccc1
active: Potency [1] 13.9 µM | Potency [3] 22.1 µM | Potency [4] 27.6 µM | Potency [5] 15.5 µM | Potency [6] 39.3 µM | Potency [8] 4.95 µM | Potency [9] 61.7 µM | Potency [10] 24.6 µM

O=C(OC[C@H]1O[C@@H](OC(=O)c2cc(O)c(O)c(OC(=O)c3cc(O)c(O)c(O)c3)c2)[C@H](OC(=O)c2cc(O)c(O)c(OC(=O)c3cc(O)c(O)c(O)c3)c2)[C@@H](OC(=O)c2cc(O)c(O)c(OC(=O)c3cc(O)c(O)c(O)c3)c2)[C@@H]1OC(=O)c1cc(O)c(O)c(OC(=O)c2cc(O)c(O)c(O)c2)c1)c1cc(O)c(O)c(OC(=O)c2cc(O)c(O)c(O)c2)c1
inactive: Potency [3] | activity, negative = cytotoxicity [4] -4.77% [at 19 µM] | viability change, negative = cytotoxic [6] 1.96% [at 15.8 µM] | activity change, negative = cytotoxicity [8] 11.4% [at 15.8 µM] | activity change, negative = cytotoxicity [9] -3.41% [at 19 µM] | activity, negative = inhibition [10] 22.4% [at 19 µM] | Potency [11]

CCCCN(CCCC)C(=O)N(CCCC)CCCC
inactive: Potency [1] | Potency [2] | Potency [3] | Potency [4] | Potency [5] | Potency [6] | Potency [13] | Potency [8] | Potency [9] | Potency [10] | Potency [11]

O=Cc1cc(O)ccc1Br
inactive: Potency [1] | Potency [2] | Potency [3] | Potency [5] | Potency [6] | Potency [7] | Potency [8] | Potency [9]

COc1cccc2c1C(=O)c1c(O)c3c(c(O)c1C2=O)C[C@@](O)(C(=O)CO)C[C@@H]3O[C@H]1C[C@H](N)[C@H](O[C@@H]2CCCCO2)[C@H](C)O1
inactive: Potency [1] | Potency [2] | Potency [3] | Potency [5] | Potency [9]
active: Potency [4] 5.31 µM

CC[C@@]1(O)C(=O)OCc2c1cc1n(c2=O)Cc2cc3c(CN(C)C)c(O)ccc3nc2-1
inactive: Potency [3] | Potency [6] | Potency [9] | Potency [11] | outcome [15] | outcome [16]
active: Potency [4] 2.11 µM | Potency [10] 3.76 µM | Potency [14] 0.75 µM
